# Results with a measured potency or affinity are listed apart. Active and inactive are the calls of the source.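 Rule for the calls: active = falling luciferase signal whose fitted half-maximal concentration is at most twice the top tested dose; inconclusive = flat inhibition between 30 and 70% or a poor curve fit; inactive = the rest.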
# Assay: off-target signal loss in HeLa-CEM21 co-culture – HeLa F-luc CTL cells, cherry-picked, counter-screen for HIV-1 Env fusion inhibitor project, dose response (AID 652040);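 note: more negative values mean stronger loss of luciferase signal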
# Conditions: HeLa-F-luc CTL cells with CEM21, firefly luciferase counterscreen; series mostly up to 35 µM
row,SMILES,outcome
1,COc1ccc(-c2nnc(Nc3nc4c(OC)cccc4s3)o2)cc1,inactive
2,COC(=O)c1ccc(NC(=O)c2ccc(CN3CCOCC3)cc2)cc1,inactive
3,CC1CCC(C(C)C)C(OC(=O)Cn2c(-c3ccccc3)[n+](C)c3ccccc32)C1 (stereo unspecified),inactive
4,COc1ccc2c(c1)[nH]c1c(N3CCN(Cc4ccc5c(c4)OCO5)CC3)ncnc12,inactive
5,Cc1ccc(NC(=O)c2ccc(CN3CCc4ccccc4C3)cc2)cc1,inactive
6,CCCCn1c(CN(C)Cc2ccccc2)nc2c1c(=O)n(C)c(=O)n2C,inactive
